Drawing on PubChem BioAssay (EPA / NIEHS), this text covers outcome and AC50 for 8 molecules.

Inconclusive results are not listed. The source made the active and inactive calls. Rule for the calls, unless noted: active = hit-call score of the fitted dose curve at least 0.9, where 1 is the maximum; inactive = score below 0.9.

Test [1] has as its target Paired box protein Pax-6 (Homo sapiens) (UniProt P26367). As to the kind of experiment: ATG_Pax6_CIS: Attagene CIS-FACTORIAL HepG2 Assay for human Paired Box 6 (PAX6) (AID 2282956). The conditions noted are these: HepG2 CIS-FACTORIAL PAX6 reporter transcription, RNA readout; actives raise or lower the signal. The method in brief:
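Readout: reporter transcript fluorescence after RT-PCR and capillary electrophoresis. Cells: HepG2, transiently transfected with cis-regulated MRTUs. Exposure 24 h. Gain or loss of signal fitted bidirectionally relative to DMSO.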

Test [2] in a line: ATG_PXRE_CIS: Attagene CIS-FACTORIAL HepG2 Assay for human Pregnane X Receptor Element (PXRE) (AID 2282957). Particulars: HepG2 Attagene CIS-FACTORIAL PXRE reporter, mRNA; actives raise or lower the signal. The method in brief:
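Using HepG2 transfected with multiple reporter transcription units, endogenous factor-driven transcription was scored as reporter mRNA after 24 h exposure.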

Test [3] is described as follows: ATG_PPRE_CIS: Attagene CIS-FACTORIAL HepG2 Assay for human Peroxisome Proliferator-activated Response Element (PPRE) (AID 2282958). Particulars: HepG2 PPRE cis-element reporter, Attagene transcription factor profiling; actives raise or lower the signal. The method in brief: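 Multiplexed reporter transcription units under cis-regulatory promoters were transfected into HepG2 cells to capture endogenous factor activity. A 24 h incubation preceded RNA isolation and fluorescent RT-PCR fragment analysis.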

A short description of test [4]: ATG_RORE_CIS: Attagene CIS-FACTORIAL HepG2 Assay for human RAR-related Orphan Receptor Element (RORE) (AID 2282959). Particulars: HepG2 Attagene cis-factorial RORE reporter, mRNA; actives raise or lower the signal. The method in brief:
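Fluorescence intensity of reporter-specific cDNA fragments, separated by capillary electrophoresis, gives the signal. Source: HepG2 liver cells transiently transfected with cis-element reporters and exposed 24 h; DMSO-normalized bidirectional fit.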

Test [5] in a line: ATG_Sox_CIS: Attagene CIS-FACTORIAL HepG2 Assay for human SRY-box transcription factor (SOX) (AID 2282960). The conditions noted are these: HepG2 Attagene cis-factorial SOX reporter, mRNA; actives raise or lower the signal. The method in brief:
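After 24 h of chemical treatment, transfected HepG2 reporter cells are lysed for total RNA. Transcript levels come from RT-PCR with labelled primer extension and capillary electrophoresis, analysed bidirectionally versus DMSO.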

Test [6] addresses Transcription factor Sp1 (Homo sapiens) (UniProt P08047). The test can be described thus: ATG_Sp1_CIS: Attagene CIS-FACTORIAL HepG2 Assay for human Specificity Protein 1 (Sp1) (AID 2282961). Particulars: HepG2 Sp1 cis-reporter transcription, actives raise or lower the signal. The method in brief:
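Sp1-driven reporter mRNA, read as capillary electrophoresis fluorescence after RT-PCR, in transiently transfected HepG2 cells dosed for 24 h; signal change in either direction relative to DMSO.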

Test [7] concerns the target Signal transducer and activator of transcription 3 (Homo sapiens) (UniProt P40763). The test can be described thus: ATG_STAT3_CIS: Attagene CIS-FACTORIAL HepG2 Assay for human Signal Transducer and Activator of Transcription 3 (STAT3) (AID 2282963). Particulars: HepG2, Attagene cis-factorial STAT3 reporter transcription; actives raise or lower the signal. The method in brief:
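Readout: fluorescent reporter mRNA fragments resolved by capillary electrophoresis. Setup: HepG2 transfected with MRTUs reporting endogenous transcription-factor activity, dosed 24 h. Gain or loss of signal fitted bidirectionally against DMSO control.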

A short description of test [8]: ATG_TA_CIS: Attagene CIS-FACTORIAL HepG2 Assay for human TA Basal Promoter (AID 2282964). The conditions noted are these: HepG2 Attagene CIS-factorial TA basal promoter reporter; actives raise or lower the signal. The method in brief: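 Steps: transfect HepG2 with MRTUs; dose 24 h; isolate RNA, DNase-treat, reverse-transcribe; PCR and FAM-label reporter cDNA; digest with HpaI 2h at 37 C; run capillary electrophoresis. Activity fitted both directions against DMSO.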

A short description of test [9]: ATG_TCF_b_cat_CIS: Attagene CIS-FACTORIAL HepG2 Assay for human T-Cell-Factor with beta-catenin (TCF/b-cat) (AID 2282965). Particulars: HepG2 TCF/beta-catenin cis-reporter transcription, actives raise or lower the signal. The gist of the method: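 Cells of the HepG2 line carry transiently transfected reporter units whose promoters respond to endogenous factors. Twenty-four hours post-dosing, reporter mRNA induction is measured by fluorescent RT-PCR and capillary electrophoresis, with DMSO as baseline.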

The nature of test [10]: ATG_TAL_CIS: Attagene CIS-FACTORIAL HepG2 Assay for human TAL Basal Promoter (AID 2282966).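 Note: background control endpoint measuring basal TAL promoter reporter mRNA not a specific factor.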 Particulars: HepG2 Attagene cis-factorial TAL promoter reporter; actives raise or lower the signal. The method in brief:
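After 24 hours of chemical exposure, transfected HepG2 cells yielded RNA that was converted to 6-FAM-labelled, HpaI-digested reporter fragments for capillary electrophoresis. Values derive from bidirectional fitting against DMSO controls.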

Test [11] in a line: ATG_TGFb_CIS: Attagene CIS-FACTORIAL HepG2 Assay for human Transforming Growth Factor (TGF) (AID 2282967). The conditions noted are these: HepG2 Attagene CIS TGFb reporter, mRNA transcription; actives raise or lower the signal. The gist of the method: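 Cells were dosed for 24 hours, after which total RNA was reverse-transcribed and reporter sequences amplified, labeled and sized by capillary electrophoresis. Activity was fitted in both directions against DMSO.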

Test [12] can be described thus: ATG_VDRE_CIS: Attagene CIS-FACTORIAL HepG2 Assay for human Vitamin D Receptor Element (VDRE) (AID 2282968). The conditions noted are these: HepG2 VDRE cis-reporter transcription, actives raise or lower the signal. The method in brief:
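Transient MRTU transfection of HepG2, 24 h compound exposure. Readout: reporter transcripts via RT-PCR and capillary electrophoresis, fluorescence. Bidirectional fit vs DMSO.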

Test [13] has as its target Nuclear receptor subfamily 1 group I member 3 (Homo sapiens) (UniProt Q14994). As to the kind of experiment: ATG_CAR_TRANS: Attagene TRANS-FACTORIAL HepG2 Assay for human Constitutive Androstane Receptor (CAR) (AID 2282969; active = hit-call score of the fitted dose curve at least 0.9, where 1 is the maximum;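 note: activators raise reporter mRNA above DMSO so AC50 marks induction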). Particulars: HepG2 Attagene TRANS-FACTORIAL CAR reporter. The method in brief:
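Transiently transfected HepG2, multiplex TRANS reporters (CAR-Gal4 chimera driving GAL4-UAS reporter). 24 h dosing. Readout: reporter transcript by RT-PCR + capillary electrophoresis, fluorescence intensity; positive direction vs DMSO.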

For test [14], the target named is X-box-binding protein 1 (Homo sapiens) (UniProt P17861). The test can be described thus: ATG_Xbp1_CIS: Attagene CIS-FACTORIAL HepG2 Assay for human X-box Binding Protein 1 (XBP1) (AID 2282972). Particulars: HepG2 XBP1 cis-element reporter, Attagene multiplex; actives raise or lower the signal. The method in brief: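 Read-out: fluorescent reporter mRNA fragments resolved by capillary electrophoresis after RT-PCR. Human HepG2 liver cells carried transfected cis-promoter reporter units and were exposed to chemicals for 24 hours. Gain or loss of signal fitted relative to DMSO baseline.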

A short description of test [15]: ATG_M_19_TRANS: Attagene TRANS-FACTORIAL HepG2 Assay for M19 Transcription Factor (Internal Marker) (AID 2282974; active = hit-call score of the fitted dose curve at least 0.9, where 1 is the maximum). Particulars: HepG2 Attagene TRANS-FACTORIAL M19 internal marker reporter. The gist of the method:
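Measured here: internal-marker reporter transcript from HepG2 cells transfected with MRTUs, harvested at 24 h. cDNA PCR products were 6-FAM labelled by primer extension, cut with HpaI for 2 h at 37 C, and resolved by CE.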

Test [16] concerns the target Steroid hormone receptor ERR1 (Homo sapiens) (UniProt P11474). The test can be described thus: ATG_ERRa_TRANS: Attagene TRANS-FACTORIAL HepG2 Assay for human Estrogen-Related Receptor alpha (ERRa) (AID 2282971; active = hit-call score of the fitted dose curve at least 0.9, where 1 is the maximum). The conditions noted are these: HepG2 Attagene TRANS reporter, ERRa transactivation. The gist of the method:
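Reporter transcript induction was quantified by RT-PCR and capillary electrophoresis of FAM-labelled, HpaI-cut products after 24 h treatment of HepG2 cells carrying transiently transfected GAL4-UAS reporter units and an exogenous ERRa-Gal4 fusion; activity scored as increase over DMSO.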

For test [17], the target named is Androgen receptor (Homo sapiens) (UniProt P10275). As to the kind of experiment: ATG_AR_TRANS: Attagene TRANS-FACTORIAL HepG2 Assay for human Androgen Receptor (AR) (AID 2282973; active = hit-call score of the fitted dose curve at least 0.9, where 1 is the maximum). Particulars: HepG2 Attagene TRANS-FACTORIAL AR reporter transcription. The method in brief: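 Steps: transfect HepG2 with multiple GAL4-UAS reporter transcription units (TRANS format, exogenous NR-Gal4 protein); dose 24 h; isolate RNA, reverse-transcribe, PCR-amplify, FAM-label, HpaI-digest; resolve by capillary electrophoresis. Positive direction vs DMSO.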

Test [18] can be described thus: ATG_SREBP_CIS: Attagene CIS-FACTORIAL HepG2 Assay for human Sterol Regulatory Element Binding (SREBP) (AID 2282962). Particulars: HepG2 Attagene cis-factorial SREBP reporter, mRNA; actives raise or lower the signal. The method in brief: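 Readout: fluorescent reporter-transcript peaks resolved by capillary electrophoresis after RT-PCR. Cells were human HepG2 carrying transfected cis-promoter reporter constructs, dosed for 24 h. Gain or loss of signal was fitted against DMSO controls.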

Test [19] concerns the target Estrogen receptor (Homo sapiens) (UniProt P03372). As to the kind of experiment: ATG_ERa_TRANS: Attagene TRANS-FACTORIAL HepG2 Assay for human Estrogen Receptor alpha (ERa) (AID 2282970; active = hit-call score of the fitted dose curve at least 0.9, where 1 is the maximum). Particulars: HepG2 Attagene TRANS ERa GAL4 reporter, mRNA. The method in brief:
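Liver-derived HepG2 cells expressing chimeric nuclear receptor-Gal4 proteins from transient transfection were exposed for 24 hours. Gain of reporter mRNA signal versus DMSO, read by capillary electrophoresis of FAM-labelled PCR products, was recorded.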

Chain of Steroid hormone receptor ERR1 (Homo sapiens) (P11474 whole entry, looked up, the tested form may be a part): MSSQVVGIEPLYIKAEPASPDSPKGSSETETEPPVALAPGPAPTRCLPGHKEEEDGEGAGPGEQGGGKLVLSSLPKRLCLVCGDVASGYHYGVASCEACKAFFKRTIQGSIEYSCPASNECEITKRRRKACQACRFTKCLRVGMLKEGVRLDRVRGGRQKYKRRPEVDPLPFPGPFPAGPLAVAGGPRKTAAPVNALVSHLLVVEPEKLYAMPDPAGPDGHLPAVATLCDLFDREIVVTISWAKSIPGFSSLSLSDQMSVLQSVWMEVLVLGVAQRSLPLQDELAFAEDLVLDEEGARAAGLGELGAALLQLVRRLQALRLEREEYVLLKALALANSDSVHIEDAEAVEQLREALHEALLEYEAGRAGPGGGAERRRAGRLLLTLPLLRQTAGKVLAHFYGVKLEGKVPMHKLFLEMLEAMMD
Chain of Transcription factor Sp1 (Homo sapiens) (P08047 whole entry, looked up): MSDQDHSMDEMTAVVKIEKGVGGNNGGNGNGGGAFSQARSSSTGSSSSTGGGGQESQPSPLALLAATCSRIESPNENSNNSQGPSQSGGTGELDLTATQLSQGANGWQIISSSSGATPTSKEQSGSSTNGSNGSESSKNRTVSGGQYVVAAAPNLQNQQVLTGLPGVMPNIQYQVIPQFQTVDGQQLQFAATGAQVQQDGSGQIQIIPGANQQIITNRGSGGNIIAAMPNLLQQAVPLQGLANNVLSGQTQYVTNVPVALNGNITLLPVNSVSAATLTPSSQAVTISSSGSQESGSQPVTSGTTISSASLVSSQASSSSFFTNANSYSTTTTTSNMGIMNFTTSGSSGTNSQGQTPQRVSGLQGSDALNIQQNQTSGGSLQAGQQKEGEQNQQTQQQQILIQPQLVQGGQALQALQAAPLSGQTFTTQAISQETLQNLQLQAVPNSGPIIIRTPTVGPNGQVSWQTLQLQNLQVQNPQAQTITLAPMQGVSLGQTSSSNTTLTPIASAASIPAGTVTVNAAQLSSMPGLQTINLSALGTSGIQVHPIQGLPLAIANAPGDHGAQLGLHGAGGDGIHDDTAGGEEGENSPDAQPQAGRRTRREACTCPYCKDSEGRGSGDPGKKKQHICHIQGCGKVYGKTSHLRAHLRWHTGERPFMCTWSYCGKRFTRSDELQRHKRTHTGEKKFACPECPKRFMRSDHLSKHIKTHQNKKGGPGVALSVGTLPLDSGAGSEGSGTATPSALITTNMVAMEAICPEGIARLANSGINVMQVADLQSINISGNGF
Chain of X-box-binding protein 1 (Homo sapiens) (P17861 whole entry, looked up, the tested form may be a part): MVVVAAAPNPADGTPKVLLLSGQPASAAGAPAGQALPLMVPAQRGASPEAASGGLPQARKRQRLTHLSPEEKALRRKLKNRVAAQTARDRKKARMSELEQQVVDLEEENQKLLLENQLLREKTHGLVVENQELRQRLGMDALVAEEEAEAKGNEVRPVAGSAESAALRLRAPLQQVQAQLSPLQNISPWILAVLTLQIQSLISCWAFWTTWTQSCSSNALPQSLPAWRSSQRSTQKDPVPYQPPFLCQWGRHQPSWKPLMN
Chain of Androgen receptor (Homo sapiens) (P10275 whole entry, looked up, the tested form may be a part): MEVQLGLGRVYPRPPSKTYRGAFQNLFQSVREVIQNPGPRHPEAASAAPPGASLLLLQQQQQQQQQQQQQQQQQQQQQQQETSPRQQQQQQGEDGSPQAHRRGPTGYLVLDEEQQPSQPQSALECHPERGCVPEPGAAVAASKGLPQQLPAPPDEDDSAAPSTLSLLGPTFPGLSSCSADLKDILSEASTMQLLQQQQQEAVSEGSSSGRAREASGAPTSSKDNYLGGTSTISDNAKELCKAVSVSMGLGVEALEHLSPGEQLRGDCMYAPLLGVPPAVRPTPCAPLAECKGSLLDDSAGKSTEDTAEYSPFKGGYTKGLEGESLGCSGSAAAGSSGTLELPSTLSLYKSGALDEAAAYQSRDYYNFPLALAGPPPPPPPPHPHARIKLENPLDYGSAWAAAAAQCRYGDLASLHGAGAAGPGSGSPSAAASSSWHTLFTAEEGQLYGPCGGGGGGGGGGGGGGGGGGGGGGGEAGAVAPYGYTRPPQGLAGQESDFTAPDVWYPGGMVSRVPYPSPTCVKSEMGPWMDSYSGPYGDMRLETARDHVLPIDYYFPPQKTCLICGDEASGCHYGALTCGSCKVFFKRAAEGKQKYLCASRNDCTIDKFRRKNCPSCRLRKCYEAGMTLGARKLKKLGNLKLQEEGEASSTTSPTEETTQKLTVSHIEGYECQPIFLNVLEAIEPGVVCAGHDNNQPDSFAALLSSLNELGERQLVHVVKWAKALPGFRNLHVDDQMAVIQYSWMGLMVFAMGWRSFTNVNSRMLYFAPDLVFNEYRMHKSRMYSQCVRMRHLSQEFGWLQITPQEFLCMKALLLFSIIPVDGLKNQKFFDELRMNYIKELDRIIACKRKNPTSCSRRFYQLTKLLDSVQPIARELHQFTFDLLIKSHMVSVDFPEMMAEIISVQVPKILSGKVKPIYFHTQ
Chain of Nuclear receptor subfamily 1 group I member 3 (Homo sapiens) (Q14994 whole entry, looked up, the tested form may be a part): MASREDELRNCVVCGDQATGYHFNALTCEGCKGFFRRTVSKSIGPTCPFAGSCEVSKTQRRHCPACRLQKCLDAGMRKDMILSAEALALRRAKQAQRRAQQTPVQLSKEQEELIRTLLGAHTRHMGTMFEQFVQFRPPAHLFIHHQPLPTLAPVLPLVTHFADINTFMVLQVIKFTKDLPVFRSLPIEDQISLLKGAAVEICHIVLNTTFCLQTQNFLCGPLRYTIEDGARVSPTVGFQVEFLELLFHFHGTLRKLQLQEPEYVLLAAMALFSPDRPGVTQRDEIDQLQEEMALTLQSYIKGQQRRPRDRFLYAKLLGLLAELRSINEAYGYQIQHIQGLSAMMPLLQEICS
Chain of Signal transducer and activator of transcription 3 (Homo sapiens) (P40763 whole entry, looked up, the tested form may be a part): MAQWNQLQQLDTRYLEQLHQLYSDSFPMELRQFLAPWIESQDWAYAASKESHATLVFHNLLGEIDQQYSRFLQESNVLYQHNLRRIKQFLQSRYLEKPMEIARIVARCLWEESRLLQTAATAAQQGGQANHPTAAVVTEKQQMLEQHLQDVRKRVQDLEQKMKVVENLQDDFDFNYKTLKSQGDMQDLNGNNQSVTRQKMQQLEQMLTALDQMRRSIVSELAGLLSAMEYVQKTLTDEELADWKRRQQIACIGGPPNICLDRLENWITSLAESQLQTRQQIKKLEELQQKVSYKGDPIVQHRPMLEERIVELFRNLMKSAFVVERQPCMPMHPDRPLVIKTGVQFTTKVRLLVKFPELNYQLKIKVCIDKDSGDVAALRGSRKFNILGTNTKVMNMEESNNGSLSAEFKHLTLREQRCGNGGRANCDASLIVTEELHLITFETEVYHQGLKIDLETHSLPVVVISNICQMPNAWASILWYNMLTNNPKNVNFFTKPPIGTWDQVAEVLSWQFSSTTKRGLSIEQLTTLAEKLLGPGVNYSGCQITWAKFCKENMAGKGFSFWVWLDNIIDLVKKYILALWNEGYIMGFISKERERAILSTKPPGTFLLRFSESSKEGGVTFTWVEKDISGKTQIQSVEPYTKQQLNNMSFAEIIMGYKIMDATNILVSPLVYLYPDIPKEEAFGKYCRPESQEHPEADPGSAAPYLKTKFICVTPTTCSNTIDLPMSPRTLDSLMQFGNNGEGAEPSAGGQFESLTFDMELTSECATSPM
Chain of Paired box protein Pax-6 (Homo sapiens) (P26367 whole entry, looked up): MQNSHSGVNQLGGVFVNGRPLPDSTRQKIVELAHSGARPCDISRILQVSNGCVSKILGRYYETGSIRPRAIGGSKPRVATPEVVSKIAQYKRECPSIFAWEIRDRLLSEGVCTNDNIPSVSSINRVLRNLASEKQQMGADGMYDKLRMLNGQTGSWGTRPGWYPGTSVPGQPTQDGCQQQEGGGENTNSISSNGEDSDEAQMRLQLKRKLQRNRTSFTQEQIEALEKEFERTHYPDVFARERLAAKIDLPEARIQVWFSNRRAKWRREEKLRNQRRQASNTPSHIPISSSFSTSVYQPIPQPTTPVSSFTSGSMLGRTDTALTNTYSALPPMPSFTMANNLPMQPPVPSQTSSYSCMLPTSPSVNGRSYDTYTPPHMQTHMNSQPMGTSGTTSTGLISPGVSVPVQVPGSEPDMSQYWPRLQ
Chain of Estrogen receptor (Homo sapiens) (P03372 whole entry, looked up, the tested form may be a part): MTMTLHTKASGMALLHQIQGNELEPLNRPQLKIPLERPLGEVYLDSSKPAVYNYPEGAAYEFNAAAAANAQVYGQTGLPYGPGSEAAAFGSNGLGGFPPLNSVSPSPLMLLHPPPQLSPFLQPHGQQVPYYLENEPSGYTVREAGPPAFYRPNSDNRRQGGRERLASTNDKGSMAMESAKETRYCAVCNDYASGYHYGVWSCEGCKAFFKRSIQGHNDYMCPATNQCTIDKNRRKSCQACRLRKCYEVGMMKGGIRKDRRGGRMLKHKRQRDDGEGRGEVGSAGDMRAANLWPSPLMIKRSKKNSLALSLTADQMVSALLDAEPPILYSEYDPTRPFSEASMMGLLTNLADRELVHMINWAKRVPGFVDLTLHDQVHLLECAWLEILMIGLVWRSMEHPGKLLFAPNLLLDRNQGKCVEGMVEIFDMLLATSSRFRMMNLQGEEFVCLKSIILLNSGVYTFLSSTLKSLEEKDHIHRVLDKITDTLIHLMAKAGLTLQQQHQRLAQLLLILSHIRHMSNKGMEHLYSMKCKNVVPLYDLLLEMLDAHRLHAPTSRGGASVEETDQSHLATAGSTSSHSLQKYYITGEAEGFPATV

For `CC1(C)CCC(=Cc2ccc(Cl)cc2)C1(O)Cn1cncn1` (centres undefined), the molecule was called inactive in [1], in [4], in test [5], in test [6], in test [7] and in [8]. The call in [9], in test [10], in [11], in test [13], in test [14] and in test [15] was inactive. Moreover, the AC50 was 3.16 µM (active) in test [2], 29.7 µM (active) in test [3] and 8.04 µM (active) in test [12].

For `CS(=O)(=O)c1cc(C(F)(F)F)ccc1C(=O)c1cnoc1C1CC1`, the molecule was called inactive in test [1], in [3], in test [4], in test [5], in [6] and in test [7]. For the same molecule, the call in [8], in [9], in [10], in test [11], in test [12] and in [13] was inactive. For the same molecule, the molecule was called inactive in [16], in [14] and in test [15]. For the same molecule, the AC50 in [2] was 40.2 µM (active).

Regarding `Nc1c(Cl)c(F)nc(OCC(=O)O)c1Cl`, the call in [1], in [4], in test [5], in [6], in [7] and in [8] was inactive. The molecule was called inactive in [9], in test [10], in [11], in test [12], in test [16] and in [14]. Further, in [17], the call was inactive. The AC50 in [2] is 50 µM (active).

As for `COP(=S)(OC)Oc1ccc([N+](=O)[O-])c(C)c1`, the outcome in [1], in test [5], in test [6], in [7], in test [8] and in test [9] was inactive. The molecule was classed as inactive in test [10], in test [11], in test [13], in test [16] and in test [15]. Also, the AC50 in test [2] was 13.5 µM (active); in test [3], 50 µM (active); in [4], 50 µM (active); in test [12], 34.1 µM (active); in test [14], 50 µM (active).

For `COc1ccc(-c2ccccc2)cc1NNC(=O)OC(C)C`, the molecule was classed as inactive in test [1], in test [4], in test [5], in [6], in test [7] and in test [8]. For the same molecule, the molecule was classed as inactive in test [9], in [10], in test [11] and in [17]. Moreover, the AC50 in test [2] was 3.69 µM (active); in test [12], 7.63 µM (active); in test [14], 50 µM (active).

As to `C=CCOC(=O)C(C)(C)OC(=O)c1cc(-n2c(=O)cc(C(F)(F)F)n(C)c2=O)ccc1Cl`, the call in test [1], in test [3], in test [4], in test [5], in [6] and in test [18] was inactive. Moreover, the outcome in test [7], in [8], in [9], in [10], in test [11] and in [12] was inactive. Moreover, the call in test [14] and in test [15] was inactive. The AC50 in test [2] was 1.49 µM (active).

For `CC1(C)CON(Cc2ccccc2Cl)C1=O`, the call in test [1], in test [5], in test [6], in test [7], in [8] and in [9] was inactive. The outcome in [10], in test [11], in test [13], in [14] and in [15] was inactive. In addition, the AC50 is 14.8 µM (active) in test [2]; 50 µM (active) in test [3]; 13.4 µM (active) in test [4]; 13.2 µM (active) in test [12]; 66.7 µM (active) in test [19].

As to `Clc1cccc(C(Cl)(Cl)Cl)n1`, the molecule was called inactive in test [1], in test [4], in test [5], in [6], in [7] and in test [8]. In addition, the molecule was classed as inactive in test [9], in test [10], in test [11], in test [19], in test [14] and in [17]. The outcome in test [15] was inactive. Besides, in test [2], the AC50 was 48.7 µM (active).
